Source: PubChem BioAssay (EPA / NIEHS)
Activity calls are given as the source filed them. How the source made its calls: active means hit-call score of the fitted dose curve at least 0.9, where 1 is the maximum; inactive means score below 0.9.

Assay: APR_HepG2_CellLoss_24hr: Apredica 24-hour HepG2 Assay for Cell Loss (AID 2282908)
Conditions: high-content imaging
In short: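 Nuclei stained with Hoechst 33342 after formaldehyde fixation (3.7%) were imaged at 20x to count cells. Exposure lasted 24 hr, at ten concentrations from 0.39 to 200 uM in duplicate, with 0.5% v/v DMSO. Fit bidirectional, relative to DMSO.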

outcome, inactive:
CC(=O)OCC(COC(C)=O)OC(C)=O
O=NO
CC(C)c1cccc(C(C)C)c1
CC(C)NCC(O)c1ccc(O)c(O)c1 (stereo not given)
CC(C)COC(=O)CCCCC(=O)OCC(C)C

Assay: APR_HepG2_MicrotubuleCSK_24hr: Apredica 24-hour HepG2 Assay for Microtubule CSK Stabilty (AID 2282909)
Conditions: HepG2 microtubule cytoskeleton imaging, actives raise or lower the signal
In short: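 Fixed HepG2 cells were stained for alpha-tubulin and imaged after 24 hr exposure to ten concentrations spanning 0.39–200 uM in 0.5% DMSO. Signal change was fitted in both directions relative to DMSO; taxol was the positive control.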

outcome, inactive:
CC(N)=O
CC(COCC(C)OC(=O)c1ccccc1)OC(=O)c1ccccc1 (stereo not given)
O=C(NS(=O)(=O)/C=C/c1cccs1)c1ccc(F)cc1Br
O=C(Oc1ccccc1)c1cccc(C(=O)Oc2ccccc2)c1
Cc1occc(=O)c1O
N[C@@H](Cc1c[nH]c2ccccc12)C(=O)O
CSc1ccc(Oc2ccc(S(N)(=O)=O)cc2CN(C)C)cc1C
CC(=O)O[C@]1(C(C)=O)CC[C@H]2[C@@H]3C=C(Cl)C4=CC(=O)[C@@H]5C[C@@H]5[C@]4(C)[C@H]3CC[C@@]21C
CC(=O)O
CCCCOC(=O)CCCCC(=O)OCCCC
CCCCCCCCCCCCCCCCO
Cn1cnc2c1c(=O)[nH]c(=O)n2C
O=Cc1ccccc1C=O
NC=O
CC(=O)CC(c1ccccc1)c1c(O)c2ccccc2oc1=O (stereo not given)
C#CC(O)C(CC)CCCC (stereo not given)
Nc1nc(=S)c2[nH]cnc2[nH]1
Cc1ccc(-c2cc(C(F)(F)F)nn2-c2ccc(S(N)(=O)=O)cc2)cc1
CCCCCCC(C=O)=Cc1ccccc1
O=C1NC(=O)C(c2ccccc2)(c2ccccc2)N1
O=C(O)c1cccnc1
O=C1CCCCC1
CCCC(=O)O
C/C=C/c1ccc(OC)cc1
CC(=O)OCC(COC(C)=O)OC(C)=O
O=NO
CC(C)c1cccc(C(C)C)c1
CC(C)NCC(O)c1ccc(O)c(O)c1 (stereo not given)
CC(C)COC(=O)CCCCC(=O)OCC(C)C

AC50, active:
O=C(N[C@@H](c1ccccc1)[C@@H]1CCCCN1)c1cccc(C(F)(F)F)c1Cl 11.4 µM

Assay: APR_HepG2_MitoticArrest_24hr: Apredica 24-hour HepG2 Assay for Mitotic Arrest (AID 2282910)
Conditions: high-content imaging, actives raise or lower the signal
In short: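 Treatment lasted 24 hr in the human HepG2 line at 0.39–200 uM, solvent held at 0.5% DMSO. Fixed cells were stained with Hoechst 33342 and anti-phospho-histone H3, imaged at 20x, and analysed by gain- or loss-of-signal fitting against DMSO.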

outcome, inactive:
CC(N)=O
CC(COCC(C)OC(=O)c1ccccc1)OC(=O)c1ccccc1 (stereo not given)
O=C(NS(=O)(=O)/C=C/c1cccs1)c1ccc(F)cc1Br
O=C(Oc1ccccc1)c1cccc(C(=O)Oc2ccccc2)c1
Cc1occc(=O)c1O
N[C@@H](Cc1c[nH]c2ccccc12)C(=O)O
CC(=O)O[C@]1(C(C)=O)CC[C@H]2[C@@H]3C=C(Cl)C4=CC(=O)[C@@H]5C[C@@H]5[C@]4(C)[C@H]3CC[C@@]21C
CCCCOC(=O)CCCCC(=O)OCCCC
CCCCCCCCCCCCCCCCO
Cn1cnc2c1c(=O)[nH]c(=O)n2C
O=Cc1ccccc1C=O
NC=O
CC(=O)CC(c1ccccc1)c1c(O)c2ccccc2oc1=O (stereo not given)
C#CC(O)C(CC)CCCC (stereo not given)
Nc1nc(=S)c2[nH]cnc2[nH]1
CCCCCCC(C=O)=Cc1ccccc1
O=C1NC(=O)C(c2ccccc2)(c2ccccc2)N1
O=C(O)c1cccnc1
O=C1CCCCC1
CCCC(=O)O
C/C=C/c1ccc(OC)cc1
CC(=O)OCC(COC(C)=O)OC(C)=O
O=NO
CC(C)c1cccc(C(C)C)c1
CC(C)NCC(O)c1ccc(O)c(O)c1 (stereo not given)
CC(C)COC(=O)CCCCC(=O)OCC(C)C

AC50, active:
CSc1ccc(Oc2ccc(S(N)(=O)=O)cc2CN(C)C)cc1C 88.9 µM
CC(=O)O 126 µM
O=C(N[C@@H](c1ccccc1)[C@@H]1CCCCN1)c1cccc(C(F)(F)F)c1Cl 12.6 µM
Cc1ccc(-c2cc(C(F)(F)F)nn2-c2ccc(S(N)(=O)=O)cc2)cc1 53.2 µM

Assay: APR_HepG2_MitoMembPot_24hr: Apredica 24-hour HepG2 Assay for Mitochondrial Membrane Potential (AID 2282911)
Conditions: imaging, actives raise or lower the signal
In short: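 HepG2 human liver cells were exposed 24 hr to compounds at 0.39–200 uM (final DMSO 0.5% v/v) in duplicate. MitoTracker Red CMXRos (250 nM, 30 min) was loaded before formaldehyde fixation; fluorescence was imaged by ArrayScan HCS and fitted bidirectionally versus DMSO.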

outcome, inactive:
CC(N)=O
CC(COCC(C)OC(=O)c1ccccc1)OC(=O)c1ccccc1 (stereo not given)
O=C(NS(=O)(=O)/C=C/c1cccs1)c1ccc(F)cc1Br
O=C(Oc1ccccc1)c1cccc(C(=O)Oc2ccccc2)c1
Cc1occc(=O)c1O
N[C@@H](Cc1c[nH]c2ccccc12)C(=O)O
CC(=O)O[C@]1(C(C)=O)CC[C@H]2[C@@H]3C=C(Cl)C4=CC(=O)[C@@H]5C[C@@H]5[C@]4(C)[C@H]3CC[C@@]21C
CC(=O)O
CCCCOC(=O)CCCCC(=O)OCCCC
CCCCCCCCCCCCCCCCO
O=C(N[C@@H](c1ccccc1)[C@@H]1CCCCN1)c1cccc(C(F)(F)F)c1Cl
Cn1cnc2c1c(=O)[nH]c(=O)n2C
O=Cc1ccccc1C=O
NC=O
CC(=O)CC(c1ccccc1)c1c(O)c2ccccc2oc1=O (stereo not given)
C#CC(O)C(CC)CCCC (stereo not given)
Nc1nc(=S)c2[nH]cnc2[nH]1
Cc1ccc(-c2cc(C(F)(F)F)nn2-c2ccc(S(N)(=O)=O)cc2)cc1
CCCCCCC(C=O)=Cc1ccccc1
O=C1NC(=O)C(c2ccccc2)(c2ccccc2)N1
O=C(O)c1cccnc1
O=C1CCCCC1
CCCC(=O)O
C/C=C/c1ccc(OC)cc1
CC(=O)OCC(COC(C)=O)OC(C)=O
O=NO
CC(C)c1cccc(C(C)C)c1
CC(C)NCC(O)c1ccc(O)c(O)c1 (stereo not given)
CC(C)COC(=O)CCCCC(=O)OCC(C)C

AC50, active:
CSc1ccc(Oc2ccc(S(N)(=O)=O)cc2CN(C)C)cc1C 100 µM
